From the supplement of paper PMC7411054 come the findings set out here.

Holding throughout (conditions): treatment time: 24 h
Experiment [1] concerns A549-ACTB-RAB5A. Nature of the experiment: phenotypically active (imaging signature differs from DMSO and reproducible) at any of 0.3-9 uM (binary (1 = active, 0 = inactive)); higher = active. A digest of the protocol:
(§1)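 Fifteen gene-edited A549, HepG2 and WPMY1 reporter lines (BFP segmentation plus GFP and RFP/FusionRed markers) were treated at 0.3, 1, 3 or 9 µM for 24 h, four wells each, then imaged live. Live-cell features per well were normalised to DMSO control wells. Deviation required ≥3 of 4 wells beyond the 95th percentile of DMSO Euclidean distances, and reproducibility required median replicate Pearson correlation above the 95th percentile of non-replicates. Phenotypic activity needed both criteria.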

Experiment [2] deals with A549-CANX-COX4. The description is as above. A digest of the protocol:
as §1

Experiment [3] relates to A549-GM130-SQSTM1. The description is as above. A digest of the protocol:
as §1

In experiment [4] the test system is A549-TP53BP1-CLTA. Described as above. The method in brief: as §1
Experiment [5] concerns A549-TUBA1B-RELA. The experiment is described as above. A digest of the protocol:
as §1

In another experiment the test system is HepG2-ACTB-RAB5A. The description is as above. A digest of the protocol:
as §1

In another experiment the test system is HepG2-CANX-COX4. The description is as above. A digest of the protocol: as §1
A further experiment concerns HepG2-GM130-SQSTM1. The description is as above. The method in brief:
as §1

For the next experiment, the system named is HepG2-TP53BP1-CLTA. The description is as above. A digest of the protocol: as §1
A further experiment relates to HepG2-TUBA1B-RELA. The experiment is described as above. The method in brief:
as §1

The test system of another experiment is WPMY1-ACTB-RAB5A. Described as above. A digest of the protocol: as §1
A further experiment relates to WPMY1-CANX-COX4. The experiment is described as above. A digest of the protocol:
as §1

The test system of another experiment is WPMY1-GM130-SQSTM1. The experiment is described as above. A digest of the protocol:
as §1

A further experiment relates to WPMY1-TP53BP1-CLTA. The experiment is described as above. A digest of the protocol:
as §1

For the next experiment, the system named is WPMY1-TUBA1B-RELA. Described as above. A digest of the protocol:
as §1

For experiment [6], the system named is A549-ACTB-RAB5A. Nature of the experiment: lowest phenotypically active concentration; higher = less potent. The method in brief: as §1
For experiment [7], the system named is A549-CANX-COX4. Described as above. A digest of the protocol: as §1
The subject of experiment [8] is A549-GM130-SQSTM1. The experiment is described as above. The method in brief: as §1
The subject of experiment [9] is A549-TP53BP1-CLTA. Described as above. The method in brief:
as §1

Experiment [10] deals with A549-TUBA1B-RELA. The experiment is described as above. A digest of the protocol:
as §1

Consider `CCCCc1nc(Cl)c(CO)n1Cc1ccc(-c2ccccc2-c2nnn[nH]2)cc1` [losartan], for which the phenotypically active in the experiment on A549-ACTB-RAB5A [1], in the experiment with A549-CANX-COX4 [2], in the experiment on A549-GM130-SQSTM1 [3], with A549-TP53BP1-CLTA [4], in the experiment on A549-TUBA1B-RELA [5] and in the experiment on HepG2-ACTB-RAB5A was 0 (inactive) throughout. Besides, the phenotypically active in the experiment with HepG2-CANX-COX4, in the experiment on HepG2-GM130-SQSTM1, in the experiment on HepG2-TP53BP1-CLTA, in the experiment on HepG2-TUBA1B-RELA, with WPMY1-ACTB-RAB5A and with WPMY1-CANX-COX4 was 0 (inactive) each time. Moreover, the phenotypically active with WPMY1-GM130-SQSTM1, in the experiment on WPMY1-TP53BP1-CLTA and with WPMY1-TUBA1B-RELA was 0 (inactive) in each case.

On to `CCOc1cc(CC(=O)N[C@@H](CC(C)C)c2ccccc2N2CCCCC2)ccc1C(=O)O` [repaglinide], for which the phenotypically active in the experiment with A549-ACTB-RAB5A [1], in the experiment with A549-CANX-COX4 [2], with A549-GM130-SQSTM1 [3], with A549-TP53BP1-CLTA [4], in the experiment with A549-TUBA1B-RELA [5] and in the experiment with HepG2-ACTB-RAB5A was 0 (inactive) throughout. For the same compound, the phenotypically active in the experiment with HepG2-CANX-COX4, with HepG2-GM130-SQSTM1, in the experiment on HepG2-TP53BP1-CLTA, with HepG2-TUBA1B-RELA, in the experiment on WPMY1-ACTB-RAB5A and in the experiment with WPMY1-CANX-COX4 was 0 (inactive) in each case. Besides, the phenotypically active with WPMY1-GM130-SQSTM1, in the experiment with WPMY1-TP53BP1-CLTA and with WPMY1-TUBA1B-RELA was 0 (inactive) each time.

With `C[C@@H]1C[C@H]2[C@@H]3C[C@H](F)C4=CC(=O)C=C[C@]4(C)[C@@]3(F)[C@@H](O)C[C@]2(C)[C@@]1(O)C(=O)COC(=O)C(C)(C)C` [flumethasone pivalate], the “lowest phenotypically active concentration” value in the experiment on A549-ACTB-RAB5A [6], in the experiment on A549-CANX-COX4 [7], with A549-GM130-SQSTM1 [8], in the experiment on A549-TP53BP1-CLTA [9] and in the experiment on A549-TUBA1B-RELA [10] was not above 0.3 µM in each case. For the same compound, the phenotypically active in the experiment with A549-ACTB-RAB5A [1] was 1 (active); in the experiment on A549-CANX-COX4 [2] it was 1 (active); in the experiment with A549-GM130-SQSTM1 [3], 1 (active); with A549-TP53BP1-CLTA [4] it was 1 (active); in the experiment on A549-TUBA1B-RELA [5], 1 (active); with HepG2-ACTB-RAB5A it was 0 (inactive). In addition, the phenotypically active with HepG2-CANX-COX4, with HepG2-GM130-SQSTM1, in the experiment with HepG2-TP53BP1-CLTA, in the experiment on HepG2-TUBA1B-RELA, in the experiment on WPMY1-ACTB-RAB5A and with WPMY1-CANX-COX4 was 0 (inactive) throughout. In addition, the phenotypically active in the experiment with WPMY1-GM130-SQSTM1, in the experiment with WPMY1-TP53BP1-CLTA and with WPMY1-TUBA1B-RELA was 0 (inactive) throughout.

Take `CC1(C)O[C@@H]2C[C@H]3[C@@H]4C[C@H](F)C5=CC(=O)CC[C@]5(C)[C@H]4[C@@H](O)C[C@]3(C)[C@]2(C(=O)CO)O1` [flurandrenolide]: the “lowest phenotypically active concentration” value in the experiment on A549-ACTB-RAB5A [6], in the experiment on A549-CANX-COX4 [7], in the experiment on A549-GM130-SQSTM1 [8], in the experiment on A549-TP53BP1-CLTA [9] and in the experiment on A549-TUBA1B-RELA [10] was not above 0.3 µM each time. In addition, the phenotypically active in the experiment on A549-ACTB-RAB5A [1] is 1 (active); in the experiment on A549-CANX-COX4 [2], 1 (active); with A549-GM130-SQSTM1 [3], 1 (active); with A549-TP53BP1-CLTA [4], 1 (active); in the experiment on A549-TUBA1B-RELA [5], 1 (active); in the experiment on HepG2-ACTB-RAB5A it was 0 (inactive). Also, the phenotypically active in the experiment on HepG2-CANX-COX4, in the experiment with HepG2-GM130-SQSTM1, in the experiment with HepG2-TP53BP1-CLTA, with HepG2-TUBA1B-RELA, with WPMY1-ACTB-RAB5A and with WPMY1-CANX-COX4 was 0 (inactive) in each case. Further, the phenotypically active in the experiment with WPMY1-GM130-SQSTM1, in the experiment on WPMY1-TP53BP1-CLTA and in the experiment with WPMY1-TUBA1B-RELA was 0 (inactive) in each case.
